# Assay results: PubChem BioAssay (NCI)
# Compounds without any hit were thinned out: in the full panel of roughly 83,000, 20% have a hit.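 Assay: single dose, 48 h. Readout: percent growth (0 = no net growth; negative = cell death). Active: <10.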 Values without a mark were called inactive. Activity calls are given as the source filed them.
# How the values were obtained:
# Experiment in all cases: NCI-60 one-dose screen, 48 h (100 = growth as untreated, 0 = no growth, -100 = all killed)
# NCI-H322M lung = details: 10 µM
# HOP-62 NSCLC = details: 10 µM
# NCI-H460 lung = details: 10 µM
# NCI-H522 lung = details: 10 µM
# A549/ATCC NSCLC = details: 10 µM
# DU-145 prostate = details: 10 µM
# MALME-3M melanoma = details: 10 µM
# SF-268 CNS = details: 10 µM
# SF-295 CNS = details: 10 µM
# SF-539 CNS = details: 10 µM
# UACC-257 melanoma = details: 10 µM
# M14 melanoma = details: 10 µM
# HCT-15 colon = details: 10 µM
# HT29 colon = details: 10 µM
# SNB-75 CNS = details: 10 µM
# PC-3 prostate = details: 10 µM
# SK-MEL-5 melanoma = details: 10 µM
# UACC-62 melanoma = details: 10 µM
# SK-MEL-2 melanoma = details: 10 µM
# HL-60(TB) leukemia = details: 10 µM unless noted
Structure (SMILES),growth (NCI-H322M lung),growth (HOP-62 NSCLC),growth (NCI-H460 lung),growth (NCI-H522 lung),growth (A549/ATCC NSCLC),growth (DU-145 prostate),growth (MALME-3M melanoma),growth (SF-268 CNS),growth (SF-295 CNS),growth (SF-539 CNS),growth (UACC-257 melanoma),growth (M14 melanoma),growth (HCT-15 colon),growth (HT29 colon),growth (SNB-75 CNS),growth (PC-3 prostate),growth (SK-MEL-5 melanoma),growth (UACC-62 melanoma),growth (SK-MEL-2 melanoma),growth (HL-60(TB) leukemia)
COCCOCCOCCOc1ccc(-n2cc(CCCN(CCNc3ccnc4cc(Cl)ccc34)C(=O)CCC(=O)O[C@@H]3O[C@@H]4OC5(C)CC[C@H]6[C@H](C)CC[C@@H]([C@H]3C)[C@@]46OO5)nn2)cc1,69.2%,61.2%,52%,1.23% (active),46.1%,62%,-61.2% (active),56.9%,40.5%,47.4%,13.1%,34.8%,14.2%,20.6%,57.6%,32.3%,-16.4% (active),37%,47.9%,-27.5% (active)
CN(C)CCc1cn(C2CCC2)c2cccc(O)c12,91.2%,82.1%,70.7%,83.6%,71.8%,91.3%,46.5%,81.6%,76.4%,61.9%,41.8%,15.9%,62.2%,34.9%,58.3%,59.9%,46.6%,48.9%,99.4%,12.5%
C#CC[Se]C(=O)c1ccc2n[se]nc2c1,12%,28.6%,63.9%,51.9%,59.7%,71.8%,41.5%,89.4%,25.4%,40.3%,59.3%,54.9%,25.8%,39.6%,56.5%,39.6%,83.2%,51.4%,104%,1.82% (active)
O=C(/C=C/c1ccc(Cl)cc1)c1nc2ccccc2n1Cc1ccc(F)cc1,53.5%,17.7%,26.8%,34.9%,44.7%,37.6%,49.9%,39.9%,50.7%,-41.7% (active),51.4%,16.1%,-1.45% (active),5.22% (active),60.9%,19.5%,69%,23.5%,68.3%,-2.58% (active)
C=CCN=C([Se])NC(=O)c1ccc2c(c1)OCO2,14.8%,26.9%,18.3%,105%,40.4%,101%,110%,110%,13.7%,67.3%,102%,86.8%,97.1%,96%,26%,40.1%,90.8%,97.9%,143%,106%
O=C(/C=C/c1ccc(Cl)cc1)c1nc2ccccc2n1Cc1ccc(Br)cc1,78.8%,65.5%,58.1%,76%,73.4%,66.1%,71.5%,75.3%,73.3%,43.8%,71%,65.4%,21.4%,38.1%,79.2%,36.6%,85%,48.6%,83.3%,–
C=CC[Se]C(=O)c1ccc(C(=O)[Se]CC=C)s1,-63.7% (active),-70.9% (active),-53.2% (active),-95.5% (active),1.38% (active),-92.8% (active),-47.7% (active),-39.4% (active),-52.5% (active),-97% (active),-78.4% (active),-90% (active),-42.5% (active),-7.14% (active),-96.8% (active),-58.2% (active),-70.8% (active),-22.8% (active),-65.6% (active),-31.6% (active)
